We go through nine compounds from PubChem BioAssay (NCI).

The panel holds about 83,000 compounds, 20% with a hit somewhere; the sample as a whole holds those more often.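 Step 1: grow cells in 96-well plates. Step 2: add test compound at a single concentration. Step 3: incubate 48 h. Step 4: record percent growth.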 Unmarked numbers belong to inactive results. Active and inactive are the calls of the source. The calls were made as follows: active = growth percent below 10; inactive = the rest.

Some test systems named below: RPMI-8226 leukemia; OVCAR-8 ovarian; OVCAR-5 ovarian; OVCAR-4 ovarian; SK-OV-3 ovarian; IGROV1 ovarian; OVCAR-3 ovarian; HS 578T breast; NCI/ADR-RES ovarian; T-47D breast; BT-549 breast; MDA-MB-435 melanoma; SW-620 colon; MCF7 breast; HCT-116 colon; HCC-2998 colon; KM12 colon.
What all share (experiment): NCI-60 one-dose screen, 48 h (100 = growth as untreated, 0 = no growth, -100 = all killed)
Holding throughout (settings): 10 µM unless noted

Regarding `CC(CCC(=O)O)(NC(=O)c1ccc([N+](=O)[O-])cc1)C(=O)O` (stereo not drawn), the growth in the assay with RPMI-8226 leukemia is 116%; in the assay on OVCAR-8 ovarian, 102%; in the assay with OVCAR-5 ovarian, 118%; with OVCAR-4 ovarian, 111%; in the assay on SK-OV-3 ovarian it was 96%; with IGROV1 ovarian it was 115%. Moreover, the growth in the assay on OVCAR-3 ovarian is 108%; with HS 578T breast, 105%; with NCI/ADR-RES ovarian, 108%; with T-47D breast, 93.7%; in the assay with BT-549 breast it was 114%; in the assay on MDA-MB-435 melanoma, 105%. Moreover, the growth is 103% in the assay on SW-620 colon; 107% with MCF7 breast; 98.9% with HCT-116 colon; 90.4% with HCC-2998 colon; 99.3% with KM12 colon.

Regarding `CCC(C)CC(CC)NCCN1CCN(C(CC)CC(C)CC)C1=S` (stereo not drawn), the growth in the assay with RPMI-8226 leukemia was -46.2% (active); in the assay with OVCAR-8 ovarian, 62.7%; in the assay on OVCAR-5 ovarian, 37.2%; in the assay on OVCAR-4 ovarian it was 37.8%; in the assay on SK-OV-3 ovarian it was 56.2%; in the assay on IGROV1 ovarian, 52.7%. The growth in the assay with OVCAR-3 ovarian was 39.5%; in the assay on HS 578T breast, 67.2%; in the assay on NCI/ADR-RES ovarian, 56.4%; with T-47D breast, -9.85% (active); with BT-549 breast, 78.6%; with MDA-MB-435 melanoma it was 26.8%. For the same compound, the growth in the assay with SW-620 colon is 29.1%; in the assay with MCF7 breast it was -60.9% (active); with HCT-116 colon, 16.4%; in the assay with HCC-2998 colon, -45.6% (active); with KM12 colon it was 24.4%.

Consider `COc1ccc(C2CC(c3ccc(OC)c(OC)c3)=NN2C(=O)c2cc(OC)c(OC)c(OC)c2)c(OC)c1` (stereo not drawn), for which the growth is 92.4% with RPMI-8226 leukemia; 91.2% in the assay on OVCAR-8 ovarian; 93% in the assay on OVCAR-5 ovarian; 74.7% in the assay on OVCAR-4 ovarian; 65.6% in the assay on SK-OV-3 ovarian; 61.6% in the assay with IGROV1 ovarian. Moreover, the growth was 52.9% with OVCAR-3 ovarian; 49.6% in the assay with HS 578T breast; 53.2% in the assay with NCI/ADR-RES ovarian; 82% in the assay with T-47D breast; 63.2% in the assay on BT-549 breast; 3.86% (active) in the assay with MDA-MB-435 melanoma. Further, the growth was 62.2% in the assay on SW-620 colon; 35.1% with MCF7 breast; 68.7% in the assay on HCT-116 colon; 96.5% with HCC-2998 colon; 61.5% in the assay on KM12 colon.

With `O=C1c2ccccc2C(=O)c2c1cccc2-n1nnc2ccccc21`, the growth in the assay with RPMI-8226 leukemia is 59.8%; with OVCAR-8 ovarian, 102%; in the assay with OVCAR-5 ovarian, 105%; in the assay with OVCAR-4 ovarian, 97.5%; with SK-OV-3 ovarian, 119%; with IGROV1 ovarian it was 82.9%. Moreover, the growth is 115% in the assay on OVCAR-3 ovarian; 94.2% with HS 578T breast; 107% in the assay with NCI/ADR-RES ovarian; 93.5% in the assay on T-47D breast; 113% in the assay with BT-549 breast; 121% in the assay with MDA-MB-435 melanoma. Also, the growth in the assay with SW-620 colon is 105%; in the assay on MCF7 breast, 112%; in the assay with HCT-116 colon, 86.5%; with HCC-2998 colon, 83.4%; in the assay with KM12 colon, 110%.

Turning to `[O-]/[N+](=C\C=C\c1ccccc1)c1ccccc1`, the growth was 87.3% with RPMI-8226 leukemia; 121% in the assay on OVCAR-8 ovarian; 107% in the assay on OVCAR-5 ovarian; 92.1% in the assay with OVCAR-4 ovarian; 110% with SK-OV-3 ovarian; 113% in the assay with IGROV1 ovarian. The growth is 99.9% in the assay on OVCAR-3 ovarian; 130% in the assay on HS 578T breast; 103% in the assay on NCI/ADR-RES ovarian; 95.6% in the assay with T-47D breast; 109% in the assay on BT-549 breast; 108% in the assay on MDA-MB-435 melanoma. The growth with SW-620 colon was 104%; in the assay on MCF7 breast, 96.3%; in the assay with HCT-116 colon it was 102%; with HCC-2998 colon, 103%; in the assay on KM12 colon, 100%.

For `Cc1cc(NC(=O)c2ccc(N)cc2)ccc1N=Nc1ccc2c(O)c(N=Nc3ccc(Cl)c(S(=O)(=O)O)c3)c(S(=O)(=O)O)cc2c1`, the growth is 65.6% in the assay on RPMI-8226 leukemia; 70.2% in the assay with OVCAR-8 ovarian; 92.2% with OVCAR-5 ovarian; 106% in the assay with OVCAR-4 ovarian; 88.6% with SK-OV-3 ovarian; 73% with IGROV1 ovarian. Also, the growth with OVCAR-3 ovarian was 85.9%; in the assay on HS 578T breast, 103%; with NCI/ADR-RES ovarian, 76.1%; with T-47D breast, 70.9%; with BT-549 breast, 102%; in the assay with MDA-MB-435 melanoma, 95.5%. For the same compound, the growth in the assay on SW-620 colon is 92.6%; with MCF7 breast, 80.1%; in the assay on HCT-116 colon it was 71.5%; in the assay on HCC-2998 colon, 73.1%; in the assay on KM12 colon it was 90%.

For the compound `CCCCCCCCSc1ncnc2c1ncn2CO`, the growth is 60.7% in the assay with RPMI-8226 leukemia; 90.4% in the assay with OVCAR-8 ovarian; 103% with OVCAR-5 ovarian; 60.3% with OVCAR-4 ovarian; 83.1% in the assay with SK-OV-3 ovarian; 93.3% with IGROV1 ovarian. Also, the growth in the assay on OVCAR-3 ovarian was 78.2%; with HS 578T breast it was 95.6%; in the assay on NCI/ADR-RES ovarian, 86.8%; in the assay with T-47D breast, 62%; in the assay on BT-549 breast it was 84.6%; in the assay with MDA-MB-435 melanoma it was 82.6%. For the same compound, the growth in the assay with SW-620 colon was 93.8%; in the assay on MCF7 breast, 75.7%; with HCT-116 colon it was 66.8%; in the assay on HCC-2998 colon it was 109%; with KM12 colon, 88.2%.

On to `COc1ccc(CCN2CCCN3C2=Nc2ccccc2S3(=O)=O)cc1`, for which the growth is 29.9% with RPMI-8226 leukemia; 36.2% in the assay on OVCAR-8 ovarian; 43.4% with OVCAR-5 ovarian; 54.1% in the assay on OVCAR-4 ovarian; 48.6% in the assay on SK-OV-3 ovarian; 50.8% with IGROV1 ovarian. Also, the growth with OVCAR-3 ovarian is 6.69% (active); in the assay on HS 578T breast it was 39.5%; in the assay with NCI/ADR-RES ovarian, 15.8%; in the assay on T-47D breast, 44.7%; in the assay on BT-549 breast it was 50.2%; in the assay with MDA-MB-435 melanoma it was -5.64% (active). For the same compound, the growth with SW-620 colon was 28%; with MCF7 breast, 19.3%; with HCT-116 colon, 17.4%; in the assay on HCC-2998 colon, 21.7%; with KM12 colon, 25.8%.

For the compound `O=C(Nc1ccc(Cl)cc1)Nc1ccc(Nc2nncc3ccccc23)cc1`, the growth with RPMI-8226 leukemia is 8.62% (active); with OVCAR-8 ovarian, 18.2%; with OVCAR-5 ovarian, 85.6%; with OVCAR-4 ovarian, 11.1%; in the assay on SK-OV-3 ovarian it was 38.2%; in the assay with IGROV1 ovarian, 39.7%. Further, the growth in the assay on OVCAR-3 ovarian is 17.6%; with HS 578T breast, 58.3%; in the assay with NCI/ADR-RES ovarian, 36.2%; in the assay with T-47D breast, -6.32% (active); in the assay on BT-549 breast, 15.7%; in the assay with MDA-MB-435 melanoma, 13.7%. The growth in the assay with SW-620 colon is 27%; in the assay on MCF7 breast, 5.46% (active); with HCT-116 colon, 15.2%; in the assay with HCC-2998 colon it was 30.7%; with KM12 colon, 18.9%.
